Entries with a potency or affinity are not part of this list. Activity calls are given as the source filed them.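 How the source made its calls: active means Loss of cell signal with fitted half-effect dose at or below twice the top valid tested dose; inconclusive means Poor fit, or flat fit from -70 to -30 percent; inactive means Half-effect above limit, rising signal, or flat within 30 percent.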

The assay is described as follows: HEK293T cell cytotoxicity, dose response, cytotoxicity control for HIV Vif inhibitor project, cherry-picks (AID 652208). The note with it: HEK293T viability, CellTiter-Glo luminescence, 24 h; series mostly up to 26 µM. Background: Cellular ATP, detected with luciferase, serves as a proxy for viable cell number.
As to `CC(Cc1ccc(O)cc1)NCC(O)c1cc(O)cc(O)c1` (stereo unspecified), the call was inactive.

Turning to `O=C(Cn1ncc2c3ccccc3n(Cc3cccc(Cl)c3)c2c1=O)N1CCC2(CC1)OCCO2`, the compound was called inactive.

Regarding `O=C(NC1(C(F)(F)F)Oc2ccc(Cl)cc2O1)N1CCC2(CC1)OCCO2` (stereo unspecified), the result was inactive.

Turning to `O=C(Cc1ccccc1)OCC(=O)c1ccc(F)cc1`, the compound was called inactive.

With `CC(C)CC(NC(=O)C1CCCCC1)C(=O)N1CCC2(CC1)OCCO2` (stereo unspecified), the compound was classed as inactive.

Consider `CN1CCc2nc3ccc(F)cc3c(C(N)=O)c2C1`, for which the result was inactive.

The record behind these values is PubChem BioAssay AID652208 (Broad Institute, 2013).
